Experimental data reported in PubChem BioAssay (NCI).
About 79,000 compounds went through this panel and 15% of them were active in at least one assay; those are over-represented in the sample as a whole. Activity calls are given as the source filed them. No stated cut-off is given here; in the data, active means growth inhibition above about 70%; inactive means the rest.

What was measured:
[1] = NCI Yeast Anticancer Drug Screen. Data for the rad52 strain (AID 147);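 further: 0% = growth of vehicle-treated control cultures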; conditions: S. cerevisiae rad52 mutant growth inhibition, active compounds read high
How it was run: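 The repair-mutant yeast strain was incubated with compounds, then growth was read and inhibition derived relative to vehicle.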

[2] = NCI Yeast Anticancer Drug Screen. Data for the wt1 strain (AID 149);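 further: 0% = growth of vehicle-treated wt1 cultures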; conditions: S. cerevisiae wt1 strain (SPY 50644) growth inhibition, active compounds read high
How it was run: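 The wt1 strain was treated with compounds, and growth was compared with vehicle-treated cultures to give inhibition.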

[3] = NCI Yeast Anticancer Drug Screen. Data for the rad50EPP+ strain (AID 151);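 further: 0% = growth of vehicle-treated control cultures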; conditions: S. cerevisiae rad50 mutant strain, active compounds read high
How it was run: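 Vehicle-normalised growth inhibition; rad50EPP+ yeast strain, altered in DNA damage repair, compound-treated.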

[4] = NCI Yeast Anticancer Drug Screen. Data for the rad50 strain (AID 155);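 further: 0% = growth of vehicle-only cultures of the same strain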; conditions: S. cerevisiae rad50 strain growth inhibition, active compounds read high
How it was run: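 Cells are treated with compound, grown, and their growth is then scored against vehicle-only cultures of the same repair-deficient yeast strain.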

[5] = NCI Yeast Anticancer Drug Screen. Data for the mec2-1 strain (AID 157); conditions: S. cerevisiae mec2-1 strain, active compounds read high
How it was run: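 Mutant yeast (mec2-1) grown with compound; growth inhibition relative to vehicle control reported.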

[6] = NCI Yeast Anticancer Drug Screen. Data for the rad14 strain (AID 159);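 further: 0% = growth of vehicle-treated control cultures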; conditions: S. cerevisiae rad14 strain growth inhibition, active compounds read high
How it was run: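 Readout: yeast growth inhibition, referenced to vehicle-only cultures. Strain bears a defined alteration in DNA damage repair.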

[7] = NCI Yeast Anticancer Drug Screen. Data for the sgs1 mgt1 strain (AID 161);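 further: 0% = growth of cultures given vehicle only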; conditions: S. cerevisiae sgs1 mgt1 strain, active compounds read high
How it was run: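 This yeast growth screen uses a strain with defined DNA-repair lesions; compound-treated growth is compared with vehicle-treated growth.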

[8] = NCI Yeast Anticancer Drug Screen. Data for the CLN2oe strain (AID 163);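 further: 0% = growth of vehicle-only control cultures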; conditions: S. cerevisiae CLN2oe strain, active compounds read high
How it was run: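 Compounds are applied to yeast harbouring a defined cell-cycle control change; reduced growth compared with vehicle-treated controls gives the value.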

[9] = NCI Yeast Anticancer Drug Screen. Data for the cln2 rad14 strain (AID 165);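 further: 0% = growth equal to vehicle treated cultures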; conditions: S. cerevisiae cln2 rad14 strain, active compounds read high
How it was run: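 Readout is yeast growth inhibition versus vehicle-treated controls, using a strain with cln2 and rad14 alterations exposed to compound.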

[10] = NCI Yeast Anticancer Drug Screen. Data for the bub3 strain (AID 167); conditions: S. cerevisiae bub3 mutant strain, active compounds read high
How it was run: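 Part of a panel of yeast mutants defective in DNA damage repair or cell cycle regulation. Each strain is grown with compound, and inhibition is calculated relative to solvent-treated cultures.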

[11] = NCI Yeast Anticancer Drug Screen. Data for the wt2 strain (AID 169);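 further: 0% = growth of vehicle-treated yeast cultures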; conditions: S. cerevisiae wt2 strain growth inhibition, active compounds read high
How it was run: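 Against vehicle-treated controls, the growth of yeast exposed to each compound was compared, and the inhibition was recorded.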

[12] = NCI Yeast Anticancer Drug Screen. Data for the sgs1 strain (AID 173);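 further: 0% = growth of vehicle-only control cultures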; conditions: S. cerevisiae sgs1 mutant, active compounds read high
How it was run: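 Each compound was added to cultures of the altered yeast strain. Growth was recorded, and inhibition was derived by comparison with vehicle controls.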

[13] = NCI Yeast Anticancer Drug Screen. Data for the mlh1 rad18 strain (AID 175); conditions: S. cerevisiae mlh1 rad18 strain growth inhibition, active compounds read high
How it was run: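 Genetically defined yeast (DNA repair-deficient) exposed to compounds; growth inhibition determined relative to vehicle.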

[14] = NCI Yeast Anticancer Drug Screen. Data for the rad18 strain (AID 177); conditions: S. cerevisiae rad18 mutant growth inhibition, active compounds read high
How it was run: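 Vehicle-treated cultures served as the baseline for scoring compound-induced growth inhibition in DNA-repair-mutant yeast.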

[15] = NCI Yeast Anticancer Drug Screen. Data for the mlh1 strain (AID 171);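 further: 0% = growth of vehicle-treated control cultures of the same strain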; conditions: S. cerevisiae mlh1 strain growth inhibition, active compounds read high
How it was run: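 Measured: yeast growth. Reference: vehicle-treated controls. Organism: strain with a defined alteration affecting DNA damage repair or cell cycle control, treated with compound.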

[16] = at 5.0 µM (retest, dose inferred, filed as 0.5)
[17] = at 50.0 µM (retest, dose inferred, filed as 5.0)

Measured: growth inhibition

Nc1cc(F)cc2c1-c1ccc(F)cc1C2
active: [1]; at 100.0 µM 92% | [2]; at 100.0 µM 90% | [3]; at 33.0 µM 90% | [3]; at 100.0 µM 95% | [4]; at 50.0 µM 87% | [4]; at 100.0 µM 92% | [5]; at 50.0 µM 74.6% | [5]; at 100.0 µM 91% | [6]; at 100.0 µM 94% | [7]; at 50.0 µM 77% | [8]; at 100.0 µM 72% | [9]; at 50.0 µM 78.5% | [10]; at 50.0 µM 78.5% | [10]; at 100.0 µM 91% | [11]; at 100.0 µM 89% | [12]; at 100.0 µM 93% | [13]; at 50.0 µM 87.7% | [14]; at 100.0 µM 94%
inactive: [1]; at 1.2 µM -1% | [1]; at 3.7 µM -1% | [1]; at 11.0 µM 3% | [1]; at 33.0 µM 30% | [2]; at 1.2 µM -3% | [2]; at 3.7 µM -4% | [2]; at 11.0 µM -4% | [2]; at 33.0 µM 10% | [3]; at 1.2 µM 3% | [3]; at 3.7 µM 10% | [3]; at 11.0 µM 25% | [4]; at 1.2 µM 6% | [4]; at 3.7 µM -41% | [4]; [16] 1% | [4]; at 11.0 µM 33% | [4]; at 33.0 µM 47% | [4]; [17] 60% | [5]; at 1.2 µM -1% | [5]; at 3.7 µM 1% | [5]; [16] 2% | [5]; at 11.0 µM 2% | [5]; at 33.0 µM 23% | [5]; [17] 18% | [6]; at 1.2 µM 4% | [6]; at 3.7 µM 5% | [6]; at 11.0 µM 9% | [6]; at 33.0 µM 27% | [7]; [16] -5% | [7]; [17] 7% | [8]; at 1.2 µM -10% | [8]; at 3.7 µM -9% | [8]; at 11.0 µM -1% | [8]; at 33.0 µM 7% | [9]; [16] 0% | [9]; [17] 40% | [10]; at 1.2 µM -1% | [10]; at 3.7 µM -2% | [10]; [16] 3% | [10]; at 11.0 µM -2% | [10]; at 33.0 µM 16% | [10]; [17] 27% | [11]; at 1.2 µM -3% | [11]; at 3.7 µM 5% | [11]; at 11.0 µM -3% | [11]; at 33.0 µM 15% | [12]; at 1.2 µM -3% | [12]; at 3.7 µM 0% | [12]; at 11.0 µM 6% | [12]; at 33.0 µM 46% | [13]; [16] -1% | [13]; [17] 61% | [14]; at 1.2 µM -1% | [14]; at 3.7 µM 4% | [14]; at 11.0 µM 7% | [14]; at 33.0 µM 49%

Cc1ccc(S(=O)(=O)Nc2ccc3c(c2)C(O)c2ccccc2-3)cc1 (stereo not drawn)
active: [1]; at 33.0 µM 71% | [4]; at 50.0 µM 74.5% | [7]; at 50.0 µM 89.5% | [9]; at 50.0 µM 79.4% | [11]; at 33.0 µM 75% | [15]; at 33.0 µM 80% | [12]; at 33.0 µM 86% | [13]; at 50.0 µM 91% | [14]; at 33.0 µM 73%
inactive: [1]; at 1.2 µM -2% | [1]; at 3.7 µM -1% | [1]; at 11.0 µM 9% | [1]; at 100.0 µM 59% | [2]; at 1.2 µM -3% | [2]; at 3.7 µM -7% | [2]; at 11.0 µM -7% | [2]; at 33.0 µM 22% | [2]; at 100.0 µM 27% | [3]; at 1.2 µM 4% | [3]; at 3.7 µM 10% | [3]; at 11.0 µM 31% | [3]; at 33.0 µM 38% | [3]; at 100.0 µM 22% | [4]; at 1.2 µM -2% | [4]; at 3.7 µM -3% | [4]; [16] -4% | [4]; at 11.0 µM 6% | [4]; at 33.0 µM 48% | [4]; [17] 10% | [4]; at 100.0 µM 42% | [5]; at 1.2 µM -5% | [5]; at 3.7 µM -3% | [5]; [16] -9% | [5]; at 11.0 µM -5% | [5]; at 33.0 µM 21% | [5]; [17] 7% | [5]; at 50.0 µM 23.1% | [5]; at 100.0 µM 33% | [6]; at 1.2 µM -2% | [6]; at 3.7 µM -3% | [6]; at 11.0 µM 4% | [6]; at 33.0 µM 38% | [6]; at 100.0 µM 23% | [7]; [16] 0% | [7]; [17] 5% | [8]; at 1.2 µM -7% | [8]; at 3.7 µM -10% | [8]; at 11.0 µM -9% | [8]; at 33.0 µM 30% | [8]; at 100.0 µM 30% | [9]; [16] -19% | [9]; [17] 23% | [11]; at 1.2 µM -6% | [11]; at 3.7 µM -7% | [11]; at 11.0 µM -2% | [11]; at 100.0 µM 43% | [15]; at 1.2 µM -8% | [15]; at 3.7 µM -6% | [15]; at 11.0 µM 2% | [15]; at 100.0 µM 33% | [12]; at 1.2 µM -1% | [12]; at 3.7 µM -1% | [12]; at 11.0 µM 26% | [12]; at 100.0 µM 57% | [13]; [16] -6% | [13]; [17] 40% | [14]; at 1.2 µM -3% | [14]; at 3.7 µM -4% | [14]; at 11.0 µM -4% | [14]; at 100.0 µM 51%
